{"source": "PubChem BioAssay AID1159580", "about": "(chemical genetic matrix, 2015)", "experiment": "chemical genetic growth profiling, strain panel (AID 1159580);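 note: tested at 20 µM; growth read once vehicle control cultures reached saturation at 30 °C; 1 = growth at the plate median or of vehicle wells; lower values mean less growth of the strain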", "settings": "growth OD", "note": "Several values for one entry are separate records, joined by “and”; a condition that tells them apart may be missing. Identical values can stand only once. In all, about 5,500 compounds went through this assay and about 2,000 (36%) were called active. Not shown: some 18% with an inconclusive outcome. The list shows a part of the results. Unmarked numbers belong to inactive results. Cut-off read from the data, not from the text of the source: active = normalized growth mostly below about 0.91 (no sharp cut-off); inconclusive = no clear call, values can overlap the other calls; inactive = mostly above about 0.92.", "data": [{"molecule": "Clc1ccc2c(c1)C(N1CCNCC1)=Nc1ccccc1O2", "values": [{"measurement": "normalized growth", "setting": "S. cerevisiae deletion strains, locus YKL068W, stronger effect = lower value", "value": 0.996}, {"measurement": "normalized growth", "setting": "S. cerevisiae deletion strains, locus YKL085W, strain MDH1 (second series), stronger effect = lower value", "value": 1.01}, {"measurement": "normalized growth", "setting": "S. cerevisiae deletion strains, locus YKL085W, strain MDH1, stronger effect = lower value", "value": 1.01}, {"measurement": "normalized growth", "setting": "S. cerevisiae deletion strains, locus YKL160W, strain elf1, stronger effect = lower value", "value": 1.01}, {"measurement": "normalized growth", "setting": "S. cerevisiae deletion strains, locus YKL190W, strain CNB1, stronger effect = lower value", "value": 0.996}, {"measurement": "normalized growth", "setting": "S. cerevisiae deletion strains, locus YKR001C, strain vps1, stronger effect = lower value", "value": 1.03}, {"measurement": "normalized growth", "setting": "S. cerevisiae deletion strains, locus YKR026C, strain gcn3, stronger effect = lower value", "value": 0.983}, {"measurement": "normalized growth", "setting": "S. cerevisiae deletion strains, locus YKR091W, strain srl3, stronger effect = lower value", "value": 0.989}, {"measurement": "normalized growth", "setting": "S. cerevisiae deletion strains, locus YLL001W, strain dnm1, stronger effect = lower value", "value": 0.987}, {"measurement": "normalized growth", "setting": "S. cerevisiae deletion strains, locus YLL026W, stronger effect = lower value", "value": 1}, {"measurement": "normalized growth", "setting": "S. cerevisiae deletion strains, locus YLL041C, strain sdh2, stronger effect = lower value", "value": 1}, {"measurement": "normalized growth", "setting": "S. cerevisiae deletion strains, locus YLR027C, strain aat2, stronger effect = lower value", "value": 0.986}, {"measurement": "normalized growth", "setting": "S. cerevisiae deletion strains, locus YLR039C, strain RIC1, stronger effect = lower value", "value": 1.32}, {"measurement": "normalized growth", "setting": "S. cerevisiae deletion strains, locus YLR058C, strain SHM2, stronger effect = lower value", "value": 0.979}, {"measurement": "normalized growth", "setting": "S. cerevisiae deletion strains, locus YLR102C, strain apc9, stronger effect = lower value", "value": 0.993}, {"measurement": "normalized growth", "setting": "S. cerevisiae deletion strains, locus YLR113W, strain HOG1, stronger effect = lower value", "value": 1.02}, {"measurement": "normalized growth", "setting": "S. cerevisiae deletion strains, locus YLR221C, strain rsa3, stronger effect = lower value", "value": 0.985}, {"measurement": "normalized growth", "setting": "S. cerevisiae deletion strains, locus YLR258W, strain gsy2, stronger effect = lower value", "value": 0.991}, {"measurement": "normalized growth", "setting": "S. cerevisiae deletion strains, locus YLR262C, strain YPT6 (second series), stronger effect = lower value", "value": 1.04}, {"measurement": "normalized growth", "setting": "S. cerevisiae deletion strains, locus YLR262C, strain YPT6, stronger effect = lower value", "value": 1.38}, {"measurement": "normalized growth", "setting": "S. cerevisiae deletion strains, locus YLR268W, strain sec22, stronger effect = lower value", "value": 1.08}, {"measurement": "normalized growth", "setting": "S. cerevisiae deletion strains, locus YLR320W, strain mms22, stronger effect = lower value", "value": 0.967}, {"measurement": "normalized growth", "setting": "S. cerevisiae deletion strains, locus YLR330W, strain CHS5, stronger effect = lower value", "value": 0.988}, {"measurement": "normalized growth", "setting": "S. cerevisiae deletion strains, locus YLR342W, strain FKS1 (second series), stronger effect = lower value", "value": 0.901}, {"measurement": "normalized growth", "setting": "S. cerevisiae deletion strains, locus YLR342W, strain FKS1, stronger effect = lower value", "value": 0.955}, {"measurement": "normalized growth", "setting": "S. cerevisiae deletion strains, locus YLR357W, strain rsc2, stronger effect = lower value", "value": 0.97}, {"measurement": "normalized growth", "setting": "S. cerevisiae deletion strains, locus YLR370C, strain arc18, stronger effect = lower value", "value": 0.993}, {"measurement": "normalized growth", "setting": "S. cerevisiae deletion strains, locus YLR371W, strain rom2, stronger effect = lower value", "value": 0.968}, {"measurement": "normalized growth", "setting": "S. cerevisiae deletion strains, locus YLR384C, strain iki3, stronger effect = lower value", "value": 0.977}, {"measurement": "normalized growth", "setting": "S. cerevisiae deletion strains, locus YLR418C, strain cdc73, stronger effect = lower value", "value": 0.981}, {"measurement": "normalized growth", "setting": "S. cerevisiae deletion strains, locus YML016C, strain PPZ1, stronger effect = lower value", "value": 0.981}, {"measurement": "normalized growth", "setting": "S. cerevisiae deletion strains, locus YML032C, strain rad52, stronger effect = lower value", "value": 1.01}, {"measurement": "normalized growth", "setting": "S. cerevisiae deletion strains, locus YML120C, strain ndi1, stronger effect = lower value", "value": 1.01}, {"measurement": "normalized growth", "setting": "S. cerevisiae deletion strains, locus YML124C, strain tub3, stronger effect = lower value", "value": 0.979}, {"measurement": "normalized growth", "setting": "S. cerevisiae deletion strains, locus YMR058W, strain fet3, stronger effect = lower value", "value": 0.981}, {"measurement": "normalized growth", "setting": "S. cerevisiae deletion strains, locus YMR078C, strain ctf18, stronger effect = lower value", "value": 0.983}, {"measurement": "normalized growth", "setting": "S. cerevisiae deletion strains, locus YMR125W, strain sto1, stronger effect = lower value", "value": 0.928}, {"measurement": "normalized growth", "setting": "S. cerevisiae deletion strains, locus YMR129W, stronger effect = lower value", "value": 1.01}, {"measurement": "normalized growth", "setting": "S. cerevisiae deletion strains, locus YMR205C, strain PFK2, stronger effect = lower value", "value": 0.998}, {"measurement": "normalized growth", "setting": "S. cerevisiae deletion strains, locus YMR223W, strain ubp8, stronger effect = lower value", "value": 0.962}, {"measurement": "normalized growth", "setting": "S. cerevisiae deletion strains, locus YMR231W, strain pep5, stronger effect = lower value", "value": "0.487 (active)"}, {"measurement": "normalized growth", "setting": "S. cerevisiae deletion strains, locus YMR263W, strain SAP30, stronger effect = lower value", "value": 0.979}, {"measurement": "normalized growth", "setting": "S. cerevisiae deletion strains, locus YMR307W, strain GAS1, stronger effect = lower value", "value": 1.15}, {"measurement": "normalized growth", "setting": "S. cerevisiae deletion strains, locus YNL067W, strain RPL9B, stronger effect = lower value", "value": 1.01}, {"measurement": "normalized growth", "setting": "S. cerevisiae deletion strains, locus YNL071W, strain lat1, stronger effect = lower value", "value": 0.972}, {"measurement": "normalized growth", "setting": "S. cerevisiae deletion strains, locus YNL128W, strain TEP1, stronger effect = lower value", "value": 0.975}, {"measurement": "normalized growth", "setting": "S. cerevisiae deletion strains, locus YNL153C, strain GIM3, stronger effect = lower value", "value": 1.01}, {"measurement": "normalized growth", "setting": "S. cerevisiae deletion strains, locus YNL175C, strain NOP13, stronger effect = lower value", "value": 1}, {"measurement": "normalized growth", "setting": "S. cerevisiae deletion strains, locus YNL183C, strain NPR1, stronger effect = lower value", "value": 0.966}, {"measurement": "normalized growth", "setting": "S. cerevisiae deletion strains, locus YNL197C, strain WHI3, stronger effect = lower value", "value": 1.01}, {"measurement": "normalized growth", "setting": "S. cerevisiae deletion strains, locus YNL209W, strain ssb2, stronger effect = lower value", "value": 0.991}, {"measurement": "normalized growth", "setting": "S. cerevisiae deletion strains, locus YNL224C, strain SQS1, stronger effect = lower value", "value": 1.02}, {"measurement": "normalized growth", "setting": "S. cerevisiae deletion strains, locus YNL233W, strain BNI4, stronger effect = lower value", "value": 1}, {"measurement": "normalized growth", "setting": "S. cerevisiae deletion strains, locus YNL248C, strain rpa49, stronger effect = lower value", "value": 0.998}, {"measurement": "normalized growth", "setting": "S. cerevisiae deletion strains, locus YNL250W, strain rad50, stronger effect = lower value", "value": 0.981}, {"measurement": "normalized growth", "setting": "S. cerevisiae deletion strains, locus YNL271C, strain bni1, stronger effect = lower value", "value": 0.994}, {"measurement": "normalized growth", "setting": "S. cerevisiae deletion strains, locus YNL298W, strain CLA4, stronger effect = lower value", "value": 0.97}, {"measurement": "normalized growth", "setting": "S. cerevisiae deletion strains, locus YNL307C, strain MCK1, stronger effect = lower value", "value": 0.983}, {"measurement": "normalized growth", "setting": "S. cerevisiae deletion strains, locus YNL322C, strain KRE1 (second series), stronger effect = lower value", "value": 0.986}, {"measurement": "normalized growth", "setting": "S. cerevisiae deletion strains, locus YNL322C, strain KRE1, stronger effect = lower value", "value": "0.99 and 0.992"}, {"measurement": "normalized growth", "setting": "S. cerevisiae deletion strains, locus YNR049C, strain mso1, stronger effect = lower value", "value": 0.995}, {"measurement": "normalized growth", "setting": "S. cerevisiae deletion strains, locus YNR052C, strain pop2, stronger effect = lower value", "value": 0.97}, {"measurement": "normalized growth", "setting": "S. cerevisiae deletion strains, locus YOL006C, strain TOP1, stronger effect = lower value", "value": 1.06}, {"measurement": "normalized growth", "setting": "S. cerevisiae deletion strains, locus YOL012C, strain htz1", "value": 1.29}, {"measurement": "normalized growth", "setting": "S. cerevisiae deletion strains, locus YOL147C, strain pex11, stronger effect = lower value", "value": 1}, {"measurement": "normalized growth", "setting": "S. cerevisiae deletion strains, locus YOR001W, strain rrp6, stronger effect = lower value", "value": 0.937}, {"measurement": "normalized growth", "setting": "S. cerevisiae deletion strains, locus YOR061W, strain CKA2, stronger effect = lower value", "value": 0.969}, {"measurement": "normalized growth", "setting": "S. cerevisiae deletion strains, locus YOR069W, strain VPS5, stronger effect = lower value", "value": 0.991}, {"measurement": "normalized growth", "setting": "S. cerevisiae deletion strains, locus YOR070C, strain gyp1, stronger effect = lower value", "value": 1}, {"measurement": "normalized growth", "setting": "S. cerevisiae deletion strains, locus YOR080W, strain dia2, stronger effect = lower value", "value": 0.989}, {"measurement": "normalized growth", "setting": "S. cerevisiae deletion strains, locus YOR083W, strain WHI5 (second series), stronger effect = lower value", "value": "1.13 [resistant] (active)"}, {"measurement": "normalized growth", "setting": "S. cerevisiae deletion strains, locus YOR083W, strain WHI5, stronger effect = lower value", "value": 0.937}, {"measurement": "normalized growth", "setting": "S. cerevisiae deletion strains, locus YOR106W, strain vam3, stronger effect = lower value", "value": 0.953}, {"measurement": "normalized growth", "setting": "S. cerevisiae deletion strains, locus YOR136W, strain idh2, stronger effect = lower value", "value": 0.975}, {"measurement": "normalized growth", "setting": "S. cerevisiae deletion strains, locus YOR144C, strain elg1, stronger effect = lower value", "value": 0.99}, {"measurement": "normalized growth", "setting": "S. cerevisiae deletion strains, locus YOR184W, strain ser1, stronger effect = lower value", "value": 1.01}, {"measurement": "normalized growth", "setting": "S. cerevisiae deletion strains, locus YOR231W, strain MKK1, stronger effect = lower value", "value": 1.02}, {"measurement": "normalized growth", "setting": "S. cerevisiae deletion strains, locus YOR265W, strain rbl2, stronger effect = lower value", "value": 0.992}, {"measurement": "normalized growth", "setting": "S. cerevisiae deletion strains, locus YOR270C, strain vph1, stronger effect = lower value", "value": 0.818}, {"measurement": "normalized growth", "setting": "S. cerevisiae deletion strains, locus YOR290C, strain snf2, stronger effect = lower value", "value": 0.948}, {"measurement": "normalized growth", "setting": "S. cerevisiae deletion strains, locus YOR316C, strain cot1, stronger effect = lower value", "value": 0.987}, {"measurement": "normalized growth", "setting": "S. cerevisiae deletion strains, locus YPL051W, strain arl3, stronger effect = lower value", "value": 0.987}, {"measurement": "normalized growth", "setting": "S. cerevisiae deletion strains, locus YPL055C, strain LGE1, stronger effect = lower value", "value": 0.989}, {"measurement": "normalized growth", "setting": "S. cerevisiae deletion strains, locus YPL078C, strain atp4, stronger effect = lower value", "value": 0.991}, {"measurement": "normalized growth", "setting": "S. cerevisiae deletion strains, locus YPL106C, strain sse1, stronger effect = lower value", "value": 0.966}, {"measurement": "normalized growth", "setting": "S. cerevisiae deletion strains, locus YPL240C, strain hsp82, stronger effect = lower value", "value": 0.978}, {"measurement": "normalized growth", "setting": "S. cerevisiae deletion strains, locus YPL241C, strain CIN2, stronger effect = lower value", "value": "1 and 0.992"}, {"measurement": "normalized growth", "setting": "S. cerevisiae deletion strains, locus YPL256C, strain CLN2, stronger effect = lower value", "value": 1.03}, {"measurement": "normalized growth", "setting": "S. cerevisiae deletion strains, locus YPR119W, strain clb2, stronger effect = lower value", "value": 0.994}, {"measurement": "normalized growth", "setting": "S. cerevisiae deletion strains, locus YPR141C, strain kar3, stronger effect = lower value", "value": 0.956}, {"measurement": "normalized growth", "setting": "S. cerevisiae deletion strains, locus YPR163C, strain tif3, stronger effect = lower value", "value": 0.986}, {"measurement": "normalized growth", "setting": "S. cerevisiae deletion strains, locus YPR167C, strain met16, stronger effect = lower value", "value": 0.988}, {"measurement": "normalized growth", "setting": "S. cerevisiae deletion strains, strain wtn01, stronger effect = lower value", "value": 0.991}, {"measurement": "normalized growth", "setting": "S. cerevisiae strains, strain wild type, stronger effect = lower value", "value": 0.977}]}]}
